# Measured values published in PubChem BioAssay (NCATS).
# Where “and” joins values, the source holds several entries; their conditions need not be identical. Equal values may be shown once. A number with no mark means an inactive call. Results filed as inconclusive are left out. A call without a number means that no potency is given here. Calls of active or inactive are those of the source. Unless noted, the call rests on the fitted dose curve; in most records, active means well fitted curve in the direction sought with a large enough effect; inconclusive means small, poorly fitted or top-dose-only effect, or another doubt; inactive means no such curve, though single readings can be large; an effect the other way counts as inactive or inconclusive.
# Legend:
# [1] = Cellular Toxicity (caspase-3) H-4-II-E (AID 663); conditions: H-4-II-E rat hepatoma, scaled: DMSO 0%, 100 µM tamoxifen 100%; at 92.2 µM (top of the series);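 further: cells exposed to compound for 16 hr before readout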
# In short: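 Caspase 3/7 activation measured in H-4-II-E cells in complete culture medium after 16 hr treatment at 37 °C, using luciferase-coupled substrate readout; AC50 values come from Hill-equation fits of normalized concentration-response data.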
# [2] = Cellular Toxicity (caspase-3) Hek293 (AID 664);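 further: cells exposed to compound for 16 h at 37 °C before readout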
# In short: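 Concentration-response qHTS: caspase 3/7 activation measured by luminescent aminoluciferin substrate cleavage after 16 h compound exposure of Hek 293 cells. AC50 from Hill equation, with DMSO as basal and 100 uM tamoxifen as 100%.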
# [3] = Cellular Toxicity (caspase-3) NIH 3T3 (AID 666);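 further: caspase signal read after 16 h compound exposure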
# In short: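 Caspase-Glo 3/7 luminescence reported caspase activation in 1000 NIH 3T3 cells/well after 16 h compound exposure at 37 C. DMSO set basal and 100 uM tamoxifen set 100% stimulation; concentration-response modeled with the Hill equation for AC50.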
# [4] = Cellular Toxicity (caspase-3) Renal Proximal Tubule (AID 667);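 further: cells exposed to compound for 16 hours at 37 °C before detection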
# In short: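 Primary rat proximal tubule cells, 1000/well, 5 h plating at 37 °C, then compound 16 h at 37 °C. Caspase-Glo 3/7 reagent, 1 h RT, luminescence. Normalized to DMSO (basal) and 10 uM staurosporine (100%); Hill-fit AC50.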
# [5] = target: Cytochrome P450 3A4 (Homo sapiens) (UniProt P08684); assay: qHTS Assay for Inhibitors and Substrates of Cytochrome P450 3A4 (AID 884); further: nearly all actives have a fitted effect of over 50% in size
# In short: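 Luminescent readout of luciferin produced by CYP3A4 (20 nM) dealkylation of Luciferin-PPXE, 25 uM (its KM). NADPH-driven reaction ran 60 min at RT after 10 min compound preincubation; data scaled to 57 uM ketoconazole as 100% inhibition.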
# [6] = Confirmation and Secondary Assay for Modulators of Hemoglobin Beta Chain Splicing at IVS2 654 locus (AID 910);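 further: per-well total GFP intensity by laser scanning cytometry after 2-day treatment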
# In short: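 HeLa cells stably carrying EGFP interrupted by mutant beta-globin IVS2-654 intron (CMV-driven) were treated with compound for 2 days at 37C; corrected splicing was scored as total peak GFP intensity per well (488 nm excitation, 500-520 nm emission).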
# [7] = Cell Viability - LYMP2-001 (AID 921); further: nearly all actives have a fitted effect of over 70% in size; further: potency means the concentration at half of the fitted maximal effect
# In short: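 Human lymphoblastoid cells (Coriell), 2500 per well, were preincubated 5 hr at 37 C, then exposed to compounds in complete medium for 24 hr at 37 C. Cellular ATP was read by CellTiter-Glo luminescence; AC50 from Hill fits of concentration-response data.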
# [8] = Confirmation and Secondary Assay for Modulators of Hemoglobin Beta Chain Splicing at IVS2 705 locus (AID 930);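 further: HeLa cells stably expressing the EGFP-705 splicing reporter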
# In short: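 Restored EGFP fluorescence after 2-day compound exposure reports splicing correction in IVS2-705 EGFP reporter HeLa cells; positive control was 500 nM splice-blocking PNA oligo. Signal measured as well total peak GFP intensity (488 nm excitation).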
# [9] = target: Guanine nucleotide-binding protein G(i) subunit alpha-1 (Homo sapiens) (UniProt P63096); assay: qHTS Assay for Inhibitors of RGS12 GoLoco Motif Activity (Green Fluorophore) (AID 879);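 further: negative values mean loss of peptide binding seen as reduced polarization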
# In short: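 A drop in FITC polarization marked displacement of the FITC-tagged RGS12 GoLoco peptide (10 nM) from Gαi1 (50 nM). Compounds were incubated 10 min at room temperature in Tris pH 7.5 buffer containing 150 mM NaCl, 0.1 mM GDP and 0.05% NP40; unlabeled peptide titration served as control.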
# [10] = qHTS Assay for Identification of Small Molecule Antagonists for NFkB Signaling Pathway (AID 895; active means well fitted inhibition curve with a large enough effect in the signal ratio, with a control signal flat, not every such curve was filed as active; the % refers to the signal ratio; further: potency means the concentration at half of the fitted maximal effect)
# In short: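 NFkB-bla ME-180 cervical carcinoma cells with beta-lactamase reporter under NFkB response element; compounds added, then TNF alpha at 10 pM final (EC50), 5 h at 37 C. LiveBLAzer substrate 2 h, room temperature; emission 460/530 nm at 405 nm excitation.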
# [11] = qHTS Assay for Identification of Small Molecule Agonists for Thrombopoietin (TPO) Signaling Pathway (AID 917)
# In short: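 First, Ba/F3 cells with human TPO receptor were held overnight without IL-3. Next, compounds and TPO (26 pM final) were added. After 24 hrs at 37 C, luciferase detection reagent was added and luminescence measured following 10 min at room temperature.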
# [12] = target: Muscarinic acetylcholine receptor M1 (Rattus norvegicus) (UniProt P08482); assay: qHTS Assay for Antagonists of Acetylcholine Muscarinic M1 Receptor: Kinetic Measurement of Intracellular Calcium Response (AID 943); further: nearly all actives have a fitted effect of over 75% in size; further: potency means the concentration at half of the fitted maximal effect
# In short: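 Antagonism measured as reduction of carbachol-evoked (EC80, 100 nM final) calcium flux in rat M1-CHO cells after 10 min compound exposure. Fluo-4 signal read kinetically; ratio of maximal to basal fluorescence.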
# [13] = target: Muscarinic acetylcholine receptor M1 (Rattus norvegicus) (UniProt P08482); assay: qHTS Assay for Antagonists of Acetylcholine Muscarinic M1 Receptor: Measurement of IP-One Response (AID 944); further: nearly all actives have a fitted effect of over 75% in size; further: potency means the concentration at half of the fitted maximal effect
# In short: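 IP1 accumulation measured via TR-FRET between d2-IP1 and Eu-cryptate anti-IP1 antibody after carbachol (200 nM, EC80) stimulation for 30 min; rat M1-transfected CHO cells received compound 10 min before agonist.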
# [14] = target: Pyruvate kinase (Leishmania mexicana) (UniProt Q27686); assay: qHTS Validation Assay for Inhibitors of Leishmania Mexicana Pyruvate Kinase (AID 945)
# In short: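 Purified LmPYK (E451W mutant, 0.2 nM) was incubated 1 h at room temperature with 0.5 mM PEP and 0.1 mM ADP in 50 mM imidazole pH 7.2, 50 mM KCl, 7 mM MgCl2; ATP formed was read by PKLight luminescence, normalized to DMSO wells.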
# [15] = target: Cytochrome P450 3A4 (Homo sapiens) (UniProt P08684); assay: qHTS Assay for Activators of Cytochrome P450 3A4 (AID 885); further: nearly all actives have a fitted effect of over 65% in size
# In short: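 CYP3A4 activity: Luciferin-PPXE O-dealkylation, 25uM substrate, 200mM KPO4, RT throughout. Read-out is luciferase luminescence; higher values reflect activation.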
# [16] = target: Cytochrome P450 2D6 (Homo sapiens) (UniProt P10635); assay: qHTS Assay for Inhibitors and Substrates of Cytochrome P450 2D6 (AID 891); further: nearly all actives have a fitted effect of over 60% in size; further: potency means the concentration at half of the fitted maximal effect
# In short: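 Luminescent read-out of luciferin formed by 5 nM human CYP2D6 demethylating 30 uM Luciferin-ME EGE (Km level) over 60 min at room temperature after NADPH regeneration addition. Data normalized to full inhibition by 1.43 uM quinidine.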
# [17] = target: Cytochrome P450 2C9 (Homo sapiens) (UniProt P11712); assay: qHTS Assay for Inhibitors and Substrates of Cytochrome P450 2C9 (AID 883); further: nearly all actives have a fitted effect of over 60% in size; further: potency means the concentration at half of the fitted maximal effect
# In short: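 A luminogenic readout tracked human CYP2C9 (10nM) converting deoxyluciferin (100uM, at KM) in 25mM KPO4 during 60 min at 37C with regenerated NADPH. Values normalized to 57uM sulphaphenazole as complete inhibition.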
# [18] = target: Cytochrome P450 2C19 (Homo sapiens) (UniProt P33261); assay: qHTS Assay for Inhibitors and Substrates of Cytochrome P450 2C19 (AID 899); further: nearly all actives have a fitted effect of over 60% in size; further: potency means the concentration at half of the fitted maximal effect
# In short: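 NADPH-dependent conversion of Luciferin-H EGE (10uM, at KM) by 5nM enzyme in 50mM KPO4, 60 min at 37C following 10 min compound preincubation. Stopped with luciferin detection buffer; luminescence read after 20 min.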
# [19] = qHTS Assay for Identification of Small Molecule Agonists for Hypoxia Response Element Signaling Pathway (AID 914; active means well fitted activation curve with a large enough effect in the signal ratio, with a control signal flat, not every such curve was filed as active; the % refers to the signal ratio); conditions: ME-180 (cervical carcinoma) HRE-bla reporter, beta-lactamase ratio, CoCl2, 17 h; stronger effect = higher value
# In short: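 AC50 values come from titration-series %Activity, taken as the 460/530nm ratio of CCF4 fluorescence (excitation 405nm). CellSensor HRE-bla ME-180 cells were treated 17 hours at 37 C with compound plus an EC50 level of CoCl2.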
# [20] = qHTS Assay for Identification of Small Molecule Antagonists for Thrombopoietin (TPO) Signaling Pathway (AID 918); conditions: TPO-dependent cell signaling reporter, antagonist mode; further: potency means the concentration at half of the fitted maximal effect; nearly all actives have a fitted effect of over 60% in size
# In short: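 Inhibition read as reduced luciferase luminescence after 24 h at 37 C in IL-3-deprived Ba/F3 cells carrying human TPO receptor and GPIIb-promoter reporter, stimulated with 26 pM TPO (final, its EC50) alongside compound.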
# Chain of Cytochrome P450 3A4 (Homo sapiens) (P08684 whole entry, looked up): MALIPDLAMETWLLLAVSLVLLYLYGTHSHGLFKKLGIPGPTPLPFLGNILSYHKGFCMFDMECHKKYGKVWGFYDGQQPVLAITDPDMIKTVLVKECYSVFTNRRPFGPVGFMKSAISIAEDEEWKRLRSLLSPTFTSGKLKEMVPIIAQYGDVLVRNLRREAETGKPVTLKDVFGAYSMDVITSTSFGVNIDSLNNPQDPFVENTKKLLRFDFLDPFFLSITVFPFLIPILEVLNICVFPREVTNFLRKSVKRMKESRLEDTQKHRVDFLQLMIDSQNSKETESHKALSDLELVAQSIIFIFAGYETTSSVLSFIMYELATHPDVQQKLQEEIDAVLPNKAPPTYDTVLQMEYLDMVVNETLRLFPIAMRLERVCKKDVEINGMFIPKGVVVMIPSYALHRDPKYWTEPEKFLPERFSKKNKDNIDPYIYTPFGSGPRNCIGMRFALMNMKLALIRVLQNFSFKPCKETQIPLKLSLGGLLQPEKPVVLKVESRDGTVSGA
# Chain of Muscarinic acetylcholine receptor M1 (Rattus norvegicus) (P08482 whole entry, looked up): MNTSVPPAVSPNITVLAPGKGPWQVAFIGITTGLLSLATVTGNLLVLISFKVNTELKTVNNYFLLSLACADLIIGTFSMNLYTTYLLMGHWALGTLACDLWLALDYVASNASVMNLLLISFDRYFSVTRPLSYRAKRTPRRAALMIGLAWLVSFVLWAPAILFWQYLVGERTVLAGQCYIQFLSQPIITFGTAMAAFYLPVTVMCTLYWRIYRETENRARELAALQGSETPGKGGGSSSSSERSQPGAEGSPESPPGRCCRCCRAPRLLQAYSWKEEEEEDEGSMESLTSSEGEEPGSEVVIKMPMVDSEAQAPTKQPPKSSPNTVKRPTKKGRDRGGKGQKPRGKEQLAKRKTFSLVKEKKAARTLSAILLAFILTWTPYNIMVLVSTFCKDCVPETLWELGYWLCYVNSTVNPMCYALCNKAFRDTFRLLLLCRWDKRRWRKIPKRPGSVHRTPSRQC
# Chain of Cytochrome P450 2D6 (Homo sapiens) (P10635 whole entry, looked up): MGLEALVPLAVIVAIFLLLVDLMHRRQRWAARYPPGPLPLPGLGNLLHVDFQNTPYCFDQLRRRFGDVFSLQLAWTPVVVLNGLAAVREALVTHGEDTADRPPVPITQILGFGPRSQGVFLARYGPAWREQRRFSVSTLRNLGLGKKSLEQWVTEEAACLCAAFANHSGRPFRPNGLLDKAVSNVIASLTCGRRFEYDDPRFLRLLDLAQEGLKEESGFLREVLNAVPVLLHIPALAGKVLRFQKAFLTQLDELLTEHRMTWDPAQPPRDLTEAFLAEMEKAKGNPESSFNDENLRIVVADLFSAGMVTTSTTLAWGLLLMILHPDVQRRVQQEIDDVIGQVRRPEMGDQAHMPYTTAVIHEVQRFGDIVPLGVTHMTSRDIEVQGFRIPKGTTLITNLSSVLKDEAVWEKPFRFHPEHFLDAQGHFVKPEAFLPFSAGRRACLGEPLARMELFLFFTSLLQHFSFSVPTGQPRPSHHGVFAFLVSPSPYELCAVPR
# Chain of Cytochrome P450 2C19 (Homo sapiens) (P33261 whole entry, looked up): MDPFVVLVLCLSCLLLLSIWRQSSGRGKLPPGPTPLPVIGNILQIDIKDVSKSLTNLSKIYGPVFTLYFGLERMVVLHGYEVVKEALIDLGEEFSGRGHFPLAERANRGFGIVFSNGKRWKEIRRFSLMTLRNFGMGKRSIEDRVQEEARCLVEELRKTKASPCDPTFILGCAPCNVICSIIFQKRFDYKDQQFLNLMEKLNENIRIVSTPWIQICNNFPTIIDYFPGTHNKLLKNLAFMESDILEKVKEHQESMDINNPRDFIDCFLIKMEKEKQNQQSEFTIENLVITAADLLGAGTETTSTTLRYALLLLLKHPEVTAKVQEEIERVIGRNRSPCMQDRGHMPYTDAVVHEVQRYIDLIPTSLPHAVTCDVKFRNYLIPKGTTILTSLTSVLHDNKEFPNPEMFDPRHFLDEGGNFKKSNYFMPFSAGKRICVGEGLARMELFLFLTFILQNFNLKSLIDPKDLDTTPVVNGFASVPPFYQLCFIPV
# Chain of Guanine nucleotide-binding protein G(i) subunit alpha-1 (Homo sapiens) (P63096 whole entry, looked up): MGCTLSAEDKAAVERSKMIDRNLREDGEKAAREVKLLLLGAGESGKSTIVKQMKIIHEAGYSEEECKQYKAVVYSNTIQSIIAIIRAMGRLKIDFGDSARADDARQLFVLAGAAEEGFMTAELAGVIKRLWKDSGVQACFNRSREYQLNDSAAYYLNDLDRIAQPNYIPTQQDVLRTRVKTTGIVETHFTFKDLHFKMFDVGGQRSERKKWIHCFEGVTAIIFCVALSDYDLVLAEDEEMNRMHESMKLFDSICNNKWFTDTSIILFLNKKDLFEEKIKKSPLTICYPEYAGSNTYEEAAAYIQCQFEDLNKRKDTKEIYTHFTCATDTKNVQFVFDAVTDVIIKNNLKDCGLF
# Chain of Pyruvate kinase (Leishmania mexicana) (Q27686 2-499 E452W): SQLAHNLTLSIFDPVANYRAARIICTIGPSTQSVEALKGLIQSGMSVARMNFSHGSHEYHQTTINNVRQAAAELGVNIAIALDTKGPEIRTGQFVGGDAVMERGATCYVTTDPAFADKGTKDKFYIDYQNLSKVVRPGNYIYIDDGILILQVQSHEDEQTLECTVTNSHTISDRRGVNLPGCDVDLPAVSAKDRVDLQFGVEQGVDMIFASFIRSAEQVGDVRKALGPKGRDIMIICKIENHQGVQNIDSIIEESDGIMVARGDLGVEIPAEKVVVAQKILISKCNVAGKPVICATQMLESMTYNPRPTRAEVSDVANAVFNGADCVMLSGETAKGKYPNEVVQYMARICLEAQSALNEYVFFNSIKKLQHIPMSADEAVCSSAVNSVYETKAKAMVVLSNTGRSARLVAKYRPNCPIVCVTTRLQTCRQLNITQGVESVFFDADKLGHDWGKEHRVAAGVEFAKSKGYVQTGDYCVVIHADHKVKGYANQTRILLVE
# Chain of Cytochrome P450 2C9 (Homo sapiens) (P11712 whole entry, looked up): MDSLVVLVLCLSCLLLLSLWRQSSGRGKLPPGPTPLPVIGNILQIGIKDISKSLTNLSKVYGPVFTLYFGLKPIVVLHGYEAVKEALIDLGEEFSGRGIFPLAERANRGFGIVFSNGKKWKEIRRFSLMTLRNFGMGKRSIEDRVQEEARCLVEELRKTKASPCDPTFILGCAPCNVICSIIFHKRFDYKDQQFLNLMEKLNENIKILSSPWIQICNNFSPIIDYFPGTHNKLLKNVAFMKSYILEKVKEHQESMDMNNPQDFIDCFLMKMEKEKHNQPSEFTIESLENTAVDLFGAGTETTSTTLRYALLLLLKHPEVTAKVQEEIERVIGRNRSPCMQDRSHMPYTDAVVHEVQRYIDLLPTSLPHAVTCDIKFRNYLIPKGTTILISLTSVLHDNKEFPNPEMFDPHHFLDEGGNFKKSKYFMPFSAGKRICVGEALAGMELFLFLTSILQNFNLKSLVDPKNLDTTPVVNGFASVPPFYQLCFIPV
compound,measurement,setting,value
Oc1cccc2cccnc12,caspase-3 activation,[1],5.58% and 5.31%
same,outcome,[2],inactive
same,outcome,[3],inactive
same,outcome,[4],inactive
same,Potency,[5],inactive
same,outcome,[6],inactive
same,Potency,[7],6.31 µM (active)
same,outcome,[8],inactive
CCOP(=S)(OCC)Oc1cc(C)nc(C(C)C)n1,caspase-3 activation,[1],-0.387%
same,outcome,[2],inactive
same,outcome,[3],inactive
same,outcome,[4],inactive
same,Potency,[7],inactive
CCCN1CCC[C@@H]2Cc3[nH]ncc3C[C@H]21,outcome,[9],inactive
same,Potency,[5],inactive
same,Potency,[10],inactive
same,outcome,[11],inactive
same,Potency,[12],inactive
same,Potency,[13],inactive
same,outcome,[14],inactive
NCC(CC(=O)O)c1ccc(Cl)cc1 (stereo not drawn),outcome,[9],inactive
same,outcome,[15],inactive
same,Potency,[10],5.62 µM (active)
same,outcome,[6],inactive
same,outcome,[11],inactive
same,outcome,[8],inactive
same,outcome,[14],inactive
Clc1cccc(N2CCNCC2)c1,outcome,[9],inactive
same,outcome,[15],inactive
same,Potency,[16],3.98 µM (active)
same,outcome,[11],inactive
same,outcome,[14],inactive
CNCC(O)c1ccc(O)cc1 (stereo not drawn),caspase-3 activation,[1],-0.124%
same,outcome,[2],inactive
same,outcome,[3],inactive
same,outcome,[4],inactive
same,outcome,[9],inactive
same,Potency,[5],inactive
same,Potency,[7],inactive
same,Potency,[13],inactive
same,outcome,[14],inactive
N[C@@H]1C[C@H]1c1ccccc1,outcome,[9],inactive
same,Potency,[10],inactive
same,outcome,[11],inactive
same,Potency,[13],inactive
same,outcome,[14],inactive
N#CC(C#N)=Cc1ccc(O)c(O)c1,outcome,[9],inactive
same,Potency,[17],7.94 µM (active)
same,Potency,[16],inactive
same,Potency,[18],inactive
same,outcome,[14],inactive
CCn1cc(C(=O)O)c(=O)c2ccc(C)nc21,outcome,[9],inactive
same,outcome,[11],inactive
same,Potency,[12],inactive
same,Potency,[13],inactive
same,outcome,[14],inactive
N[C@@H](Cc1ccc(N(CCCl)CCCl)cc1)C(=O)O,caspase-3 activation,[1],116% (active)
same,outcome,[2],inactive
same,outcome,[15],inactive
same,Potency,[7],39.8 µM (active)
C[C@]12C/C(=C/O)C(=O)C[C@@H]1CC[C@@H]1[C@@H]2CC[C@@]2(C)[C@H]1CC[C@]2(C)O,outcome,[3],inactive
Nc1ccncc1,outcome,[9],inactive
same,outcome,[6],inactive
same,outcome,[11],inactive
same,outcome,[8],inactive
same,Potency,[12],inactive
same,Potency,[13],inactive
same,outcome,[14],inactive
CCCC(C)(COC(N)=O)COC(=O)NC(C)C (stereo not drawn),caspase-3 activation,[1],0.766%
same,outcome,[2],inactive
same,outcome,[3],inactive
same,outcome,[4],inactive
same,outcome,[9],inactive
same,outcome,[15],inactive
same,outcome,[6],inactive
same,activation,[19],-37.8%
same,outcome,[11],inactive
same,Potency,[7],inactive
same,outcome,[8],inactive
same,Potency,[13],inactive
same,outcome,[14],inactive
OCCOc1ccccc1,caspase-3 activation,[1],-1.74%
same,outcome,[2],inactive
same,outcome,[3],inactive
same,outcome,[4],inactive
same,Potency,[5],inactive
same,Potency,[7],inactive
NCC1(CC(=O)O)CCCCC1,outcome,[9],inactive
same,Potency,[17],inactive
same,Potency,[5],inactive
same,Potency,[16],inactive
same,Potency,[18],inactive
same,outcome,[11],inactive
same,outcome,[14],inactive
Cc1ncc(CNC(=O)N(CCCl)N=O)c(N)n1,outcome,[9],inactive
same,outcome,[6],inactive
same,outcome,[11],inactive
same,outcome,[8],inactive
same,Potency,[13],inactive
same,outcome,[14],inactive
NCC(O)c1ccc(O)cc1 (stereo not drawn),caspase-3 activation,[1],-0.161%
same,outcome,[2],inactive
same,outcome,[3],inactive
same,outcome,[4],inactive
same,Potency,[5],inactive
same,outcome,[6],inactive
same,Potency,[7],inactive
same,outcome,[8],inactive
c1ccc(C2CC2)c(OCC2=NCCN2)c1,outcome,[9],inactive
same,Potency,[16],5.01 µM (active)
same,Potency,[18],inactive
same,activation,[19],8.99%
same,Potency,[13],10 µM (active)
same,outcome,[14],inactive
O=c1c(O)c(-c2ccc(O)c(O)c2)oc2cc(O)cc(O)c12,Potency,[10],5.62 µM (active)
same,Potency,[12],inactive
COc1ccc(Cc2nccc3cc(OC)c(OC)cc23)cc1OC,Potency,[17],12.6 µM (active)
same,outcome,[15],inactive
same,Potency,[16],12.6 µM (active)
same,Potency,[18],5.01 µM (active)
same,outcome,[6],inactive
same,Potency,[20],12.6 µM (active)
same,outcome,[8],inactive
C=C(C)[C@H]1Cc2c(ccc3c2O[C@@H]2COc4cc(OC)c(OC)cc4[C@@H]2C3=O)O1,Potency,[18],1 µM (active)
COc1ccc(C(CN(C)C)C2(O)CCCCC2)cc1 (stereo not drawn),Potency,[5],inactive
same,outcome,[6],inactive
same,outcome,[8],inactive
O=[N+]([O-])c1cc([As](=O)(O)O)ccc1O,Potency,[5],inactive
same,Potency,[18],inactive
same,outcome,[6],inactive
same,outcome,[8],inactive
O=C(O)c1ccc2[nH]cc(CCCCN3CC=C(c4ccccc4)CC3)c2c1,Potency,[5],inactive
CC(C)(C)NCC(O)c1cc(Cl)c(N)c(Cl)c1 (stereo not drawn),outcome,[15],inactive
same,outcome,[6],inactive
same,outcome,[8],inactive
CCC1C(=O)OCC1Cc1cncn1C (stereo not drawn),outcome,[15],inactive
CC(C)=CC1C(C(=O)OCc2cccc(Oc3ccccc3)c2)C1(C)C (stereo not drawn),Potency,[5],inactive
same,outcome,[6],inactive
same,outcome,[8],inactive
O=P1(NCCCl)OCCCN1CCCl (stereo not drawn),activation,[19],-2.35%
CCC1(C2=NCCN2)Cc2ccccc2O1 (stereo not drawn),Potency,[5],inactive
same,outcome,[6],inactive
same,outcome,[8],inactive
Fc1ccc(C(OCCN2CCN(CCCc3ccccc3)CC2)c2ccc(F)cc2)cc1,outcome,[9],inactive
same,Potency,[20],10 µM (active)
same,Potency,[12],1.58 µM (active)
same,Potency,[13],7.94 µM (active)
same,outcome,[14],inactive
CC(=O)[C@H]1CC[C@H]2[C@@H]3CC[C@H]4C[C@H](O)CC[C@]4(C)[C@H]3C(=O)C[C@]12C,outcome,[9],inactive
same,outcome,[11],inactive
same,outcome,[14],inactive
COc1cc2c(c(OC)c1OC)-c1ccc(OC)c(=O)cc1[C@@H](NC(C)=O)CC2,Potency,[17],3.16 µM (active)
same,Potency,[16],0.794 µM (active)
